# Compound activity: PubChem, several laboratories
# VHR inh abs = VHR1 phosphatase inhibitors, primary screen, biochemical, absorbance, uHTS; Dual specificity protein phosphatase 3 (Homo sapiens), P51452; recombinant VHR phosphatase, pNPP absorbance; inhibition, % at 13.3 µM; hit rate 0.52% among 290,000; AID 1654, 2009; in the data active = inhibition above about 50%
# Target sequence (P51452 whole entry, looked up): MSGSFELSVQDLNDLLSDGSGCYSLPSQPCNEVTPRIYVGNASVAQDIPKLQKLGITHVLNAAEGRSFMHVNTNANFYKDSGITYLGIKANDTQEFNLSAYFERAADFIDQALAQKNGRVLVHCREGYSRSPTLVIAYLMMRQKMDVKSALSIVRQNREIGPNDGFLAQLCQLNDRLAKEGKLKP
# CCHF vOTU inh = CCHFV vOTU protease inhibitors, primary screen, biochemical, Pep-AMC substrate, fluorescence | hit rate 0.55% among 370,000 | inhibition, % at 11.5 µM; in the data active = inhibition above about 30%; also: 0% = vehicle wells with enzyme and 100% = no enzyme wells
# 3CLpro inhibitor = SARS-CoV 3CLpro protease inhibitors, primary screen, biochemical, quenched FRET | Replicase polyprotein 1ab (Severe acute respiratory syndrome coronavirus), P0C6X7 | recombinant SARS-CoV 3CLpro, quenched FRET peptide cleavage | inhibition, % at 6 µM | hit rate 0.14% among 290,000; in the data active = inhibition above about 12%
# RecA splice inh = Mtb RecA intein splicing inhibitors, primary screen, biochemical, fluorescence, HTS | inhibition, % (no concentration beside the values) | cell-free RecA intein splicing | hit rate 0.75% among 290,000; in the data active = inhibition above about 30%;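 also: 0% = vehicle wells and 100% = reference inhibitor control wells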
# GFP chromo cs = counter-screen: blocks GFP chromophore formation, dose response, counter-screen, biochemical, fluorescence, homogeneous. AID 434968, 2010. cell-free GFP chromophore formation. hit rate 83% among 2,100. EC50, µM. shares compounds with RecA splice inh; call rule not given here
# An asterisk follows results filed as active; . = not tested or not shown. Only some compounds are listed: those with a hit (about 1.5% of all), similar ones and a draw of the others.
SMILES,VHR inh abs,CCHF vOTU inh,3CLpro inhibitor,RecA splice inh,GFP chromo cs
CCOC(=O)C1=C(Nc2ccc(OC)cc2)C(N)=NC1=N,.,-2,.,.,.
O=C(Nc1c[nH]c(=O)[nH]c1=O)c1ccccc1Br,46,-1,-1,-1,.
CCOC1(OCC)C(c2ccc(Cl)cc2)C(C#N)(C#N)C1(OCC)OCC (stereo not given),8,2,1,56*,>38
Cc1c(Br)cccc1NC(=O)C1(C)CCN1C(C)C (stereo not given),.,0,.,.,.
CCCCNC1C(CC)C(CCC)C(C#N)(C#N)C1(C#N)C#N (stereo not given),-13,.,-1,76*,12*
Nc1ccc(O)cc1,.,.,.,81*,31*
CS(=O)(=O)c1ccccc1C(=O)Nc1cccc2ncccc12,15,-7,0,.,.
O=[N+]([O-])c1ccccc1/C=C/C=Nn1c(-c2ccc(F)cc2)n[nH]c1=S,.,13,.,.,.
COc1cccc(-c2[nH]nc3c2C(c2ccoc2)C(C#N)=C(N)O3)c1 (stereo not given),20,13,1,82*,9.8*
COc1cccc(OC(=O)CSc2nnc(-c3ccccc3Br)o2)c1,14,-11,-3,74*,26*
COc1ccc(/C=C2\SC(=S)N(CCCC(=O)Nc3ccc(O)cc3)C2=O)cc1,2,13,0,40*,>38
O=C(CN1CCN(S(=O)(=O)c2ccc(Cl)cc2)CC1)Nc1ccc2c(c1)OCO2,19,6,3,47*,>38
Cc1cc(SCC2=NNC(=O)C2)c(Cl)cc1Cl,18,-2,-3,.,.
Cn1c(=O)c(=O)n(C)c2cc([N+](=O)[O-])c(N3CCOCC3)cc21,6,9,2,3,.
O=C(NCc1ccc2c(c1)OCO2)c1nc(S(=O)(=O)Cc2ccccc2)ncc1Cl,46,-1,-2,53*,14*
Cc1oc2c(c1C(=O)NCc1cccnc1)C(=O)c1ccccc1C2=O,-11,.,4,75*,0.62*
O=C(OCn1ncc(Br)c(Br)c1=O)c1ccc(F)cc1,15,.,4,73*,2.2*
O=C(CCl)N(C/C=C/c1ccccc1)c1ccc2c(c1)OCCO2,-15,-3,6,85*,3*
Oc1ccc(/C=N/Nc2ccc(C(F)(F)F)cn2)c(O)c1,5,22,7,42*,>38
CSc1ncc(Cl)c(C(=O)Nc2nnc(SC/C=C/c3ccccc3)s2)n1,17,1,2,-2,.
Cc1ccc(S(=O)(=O)NCC2CCC(C(=O)NCCCN3CCC(C)CC3)CC2)cc1 (stereo not given),.,3,.,.,.
O=C(OCc1ccccc1)/C(=C(\O)c1ccccc1Br)c1ccc(-c2ccccc2)cn1,.,-3,.,1,.
N=C(N)SCc1cn(-c2ccccc2)nc1-c1ccc(Br)cc1,-6,6,0,40*,20*
COc1ccccc1N1CCN(CC(=O)c2c(C)[nH]c3cc(C)ccc23)CC1,-4,2,3,9,>38
COc1ccccc1C(=O)CN1C(=O)NC2(CCc3ccccc32)C1=O (stereo not given),.,-1,.,0,.
SMILES,VHR inh abs,CCHF vOTU inh,3CLpro inhibitor,RecA splice inh,GFP chromo cs
COc1cc2c(cc1NC(=O)CSc1nnc(COc3ccccc3)n1Cc1ccco1)oc1ccccc12,.,5,.,.,.
Cc1ccc(NC(=O)CCc2ccc(C)o2)cc1,-2,14,-1,1,.
COc1cc(/C=C2\S/C(=N/S(=O)(=O)c3ccc(C)cc3)NC2=O)c([N+](=O)[O-])cc1OC,9,29,-3,-3,.
COC(=O)c1sc(-c2ccc(Cl)cc2)cc1NC(=O)/C=C/C(=O)O,-16,4,4,70*,27*
CS(=O)(=O)c1nc(-c2ccccc2)cc(C(F)(F)F)n1,4,25,3,66*,13*
CC(=O)Nc1ccc(CN2C(=O)C(C)(C)ON=C2c2ccc(NC(C)=O)cc2)cc1,.,-2,.,.,.
C[C@H](NC(=O)c1nc[nH]c1C(=O)N(C)CCO)c1ccccc1,.,8,.,.,.
CN1C(C(=O)NCc2ccccc2)CC2Cn3c(nc4cc5ccccc5cc43)C21 (stereo not given),15,-5,.,-4,.
Cc1ccc(C(=O)C2C(c3ccc(-c4ccccc4[N+](=O)[O-])o3)NC(=O)NC2(O)C(F)(F)F)cc1 (stereo not given),.,21,3,83*,22*
Cc1ccc(C)c(N2CCN(C(=O)CCc3nc(-c4cccc(Cl)c4)no3)CC2)c1,.,8,.,.,.
O=C(NC1CCCCN(Cc2ccc(Cl)cc2)C1=O)c1ccc(-c2ccccc2)cc1 (stereo not given),.,6,.,.,.
CC(C)c1c(C(=O)N/N=C/c2ccc3c(c2)OCO3)nnn1-c1nonc1N,14,1,0,-1,.
Cc1ccc(NS(=O)(=O)c2cccc3cccnc23)c(Br)c1,20,10,-1,1,.
Cc1ccc(S(=O)Cc2ccc(C(=O)N3CCN(C(=O)c4ccco4)CC3)o2)cc1 (stereo not given),11,14,-2,0,.
COc1ccc(C(=O)c2c3ccc([N+](=O)[O-])cc3[n+]([O-])n2CCCC(N)=O)cc1,.,11,.,6,.
N#C/C(=C(/O)c1ccc([N+](=O)[O-])o1)c1nc2ccccc2[nH]1,3,-3,3,1,.
O=C(Nc1ccccc1N(C(=O)c1ccco1)S(=O)(=O)c1cccs1)c1ccco1,16,7,-2,10,5.8*
CC(C)Nc1ccc(Nc2ccccc2)cc1,.,3,.,36*,>38
Cc1nn(Cc2ccccc2)c2c1C(c1cccc(Cl)c1)C(C#N)=C(N)O2 (stereo not given),22,2,2,73*,32*
COc1ccc(/C=C/C(=O)c2ccc(O)cc2)cc1COc1ccc(F)cc1,26,11,8,36*,>38
COc1ccc(C2C(C#N)=C(N)Oc3n[nH]c(C)c32)cc1Cn1nnc2ccccc21 (stereo not given),5,13,-1,61*,13*
CSc1nnc(NC(=O)c2nc(S(=O)(=O)Cc3ccccc3F)ncc2Cl)s1,-10,6,6,76*,23*
O=C(CN1C(=O)S/C(=C\C=C\c2ccccc2)C1=O)Nc1ccccc1C(=O)O,10,13,6,60*,10*
Cc1cc(=O)[nH]c(-n2[nH]c(C)cc2=O)n1,26,3,-5,2,.
COc1cc(/C=C2\C(=O)N(CCC#N)N=C2C)ccc1OCC(=O)Nc1ccccc1,-5,18,0,79*,5.6*
CCOC(=O)[C@]12CCCC=C1N(CCc1ccc(OC)c(OC)c1)C(=O)[C@H](CC(=O)NCc1ccccc1)C2,.,6,.,.,.
Cc1cc(NC(=O)c2ccc(NS(=O)(=O)c3ccc(F)cc3)cc2)no1,.,2,.,.,.
